PubChem BioAssay (NCI)
About 79,000 compounds went through this panel and 15% of them were active in at least one assay; those are over-represented in the sample as a whole. Unmarked numbers belong to inactive results. The source made the active and inactive calls. Cut-off read from the data, not from the text of the source: active = growth inhibition above about 70%; inactive = the rest.

How the values were obtained:
[1] = NCI Yeast Anticancer Drug Screen. Data for the rad50 strain (AID 155);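 note: 0% = growth of vehicle-only cultures of the same strain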; settings: S. cerevisiae rad50 strain growth inhibition; at 50.0 µM; stronger effect = higher value
Method in brief: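 Genetically altered yeast (DNA repair pathway); compound treatment; growth inhibition vs vehicle ctrl.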

[2] = NCI Yeast Anticancer Drug Screen. Data for the mec2-1 strain (AID 157); settings: S. cerevisiae mec2-1 strain, at 50.0 µM, stronger effect = higher value
Method in brief: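 mec2-1 yeast strain, carrying an alteration in DNA damage repair or cell cycle control, was exposed to compounds; growth inhibition was measured relative to vehicle-treated controls.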

[3] = NCI Yeast Anticancer Drug Screen. Data for the sgs1 mgt1 strain (AID 161);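 note: 0% = growth of cultures given vehicle only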; settings: S. cerevisiae sgs1 mgt1 strain, at 50.0 µM, stronger effect = higher value
Method in brief: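 Compounds are added to genetically altered yeast, and growth is compared with cultures given vehicle alone to give percent inhibition.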

[4] = NCI Yeast Anticancer Drug Screen. Data for the cln2 rad14 strain (AID 165);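 note: 0% = growth equal to vehicle treated cultures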; settings: S. cerevisiae cln2 rad14 strain, at 50.0 µM, stronger effect = higher value
Method in brief: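 Yeast carrying cln2 and rad14 alterations (cell cycle control and DNA damage repair) were exposed to compounds. Growth inhibition was measured against vehicle-treated controls.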

[5] = NCI Yeast Anticancer Drug Screen. Data for the bub3 strain (AID 167); settings: S. cerevisiae bub3 mutant strain, at 50.0 µM, stronger effect = higher value
Method in brief: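 Yeast carrying a defined mutation is treated with each compound, and growth is compared with that of vehicle-exposed cells to give inhibition.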

[6] = NCI Yeast Anticancer Drug Screen. Data for the mlh1 rad18 strain (AID 175); settings: S. cerevisiae mlh1 rad18 strain growth inhibition; at 50.0 µM; stronger effect = higher value
Method in brief: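 Growth inhibition of the yeast strain was measured after compound exposure and expressed relative to vehicle-treated controls. The strain carries defined defects in DNA damage repair.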

`Cc1cc(Cl)ccc1N=NC(=O)NNc1ccc(Cl)cc1C` showed a growth inhibition [1] of 35.2%, a growth inhibition [2] of -15.2% and a growth inhibition [3] of -7.05%. For the same molecule, the growth inhibition [4] was -21.9%, the growth inhibition [5] was -7.2% and the growth inhibition [6] was -19.5%.
With `O=C(Nc1ccc(S(=O)(=O)NC2CCCCC2)cc1)OC(c1ccccc1)c1ccccc1` the growth inhibition [1] was 21.6%, the growth inhibition [2] was -0.75% and the growth inhibition [3] was 18.2%. For the same molecule, the growth inhibition [4] was 13.8%, the growth inhibition [5] was -6.15% and the growth inhibition [6] was 1.45%.
Work on `O=C1C=C(Nc2ccc(S(=O)(=O)Nc3ncccn3)cc2)c2ccccc2C1=O` yielded a growth inhibition [1] of 27.4%, a growth inhibition [2] of 41.5% and a growth inhibition [3] of 50.1%. The growth inhibition [4] was 30.8%, the growth inhibition [5] was 18.9% and the growth inhibition [6] was 44.6%.
Molecule `COc1c(C=O)c2c(c(OC)c1OC)-c1ccc(OC)c(=O)cc1[C@@H](NC(C)=O)CC2` has a growth inhibition [1] of 12.5%, a growth inhibition [2] of -9.6% and a growth inhibition [3] of -0.25%. For the same molecule, the growth inhibition [4] was 7.15%, the growth inhibition [5] was 2.9% and the growth inhibition [6] was -0.95%.
In the case of `CC(=O)Nc1ccc(S(=O)(=O)c2ccc(NC(C)=O)cc2)cc1`, the growth inhibition [1] is reported as -10.6%, the growth inhibition [2] is reported as -10.1% and the growth inhibition [3] is reported as -48.5%. For the same molecule, the growth inhibition [4] was -6.2%, the growth inhibition [5] was -26.5% and the growth inhibition [6] was -40.8%.
For `CC(=O)C(CCC#N)(CCC#N)C(=O)Nc1ccccc1`, the growth inhibition [1] was -9%, the growth inhibition [2] was 10.5% and the growth inhibition [3] was 3.35%. It also gave a growth inhibition [4] of -6%, a growth inhibition [5] of -2.05% and a growth inhibition [6] of -21.5%.
With `CN(C)c1ccc(/C=N/NC(=O)NN)cc1` the growth inhibition [1] was 6.2%, the growth inhibition [2] was -12.3% and the growth inhibition [3] was -23.3%. It also gave a growth inhibition [4] of -2.85%, a growth inhibition [5] of -2.15% and a growth inhibition [6] of -15.9%.
For `CN1CC(=O)N(CO)/C1=N\CO`, the growth inhibition [1] was -7.15%, the growth inhibition [2] was -5.45% and the growth inhibition [3] was -6.85%. The growth inhibition [4] was -10.8%, the growth inhibition [5] was 5.85% and the growth inhibition [6] was 2.05%.
Work on `N[C@@H](CSSc1ccccc1C(=O)O)C(=O)O` yielded a growth inhibition [1] of -32.9%, a growth inhibition [2] of -7.25% and a growth inhibition [3] of -14.4%. For the same molecule, the growth inhibition [4] was 1.85%, the growth inhibition [5] was 0.8% and the growth inhibition [6] was -10.3%.
In the case of `CCCc1cc(=O)n(CCCc2ccccc2)c(=O)[nH]1`, the growth inhibition [1] is reported as -3.85%, the growth inhibition [2] is reported as 1.25% and the growth inhibition [3] is reported as 13.4%. It also gave a growth inhibition [4] of -7.75%, a growth inhibition [5] of 15.2% and a growth inhibition [6] of 18.4%.
Work on `O=C(O)CN(CCCCN(CC(=O)O)CC(=O)O)CC(=O)O` yielded a growth inhibition [1] of -6.8%, a growth inhibition [2] of -15.8% and a growth inhibition [3] of 9.3%. For the same molecule, the growth inhibition [4] was -66.5%, the growth inhibition [5] was 16.4% and the growth inhibition [6] was -21.2%.
`O=[N+]([O-])c1ccc(Sc2c3ccccc3nc3cc(Cl)ccc23)cc1` showed a growth inhibition [1] of -32.2%, a growth inhibition [2] of -18.3% and a growth inhibition [3] of -18.5%. For the same molecule, the growth inhibition [4] was 9.3%, the growth inhibition [5] was -20.3% and the growth inhibition [6] was -28.9%.
Molecule `COc1ccc(NC=O)c(C(=O)CCNC(C)=O)c1` has a growth inhibition [1] of -14.9%, a growth inhibition [2] of -20.2% and a growth inhibition [3] of -13.4%. The growth inhibition [4] was -6.8%, the growth inhibition [5] was -16.3% and the growth inhibition [6] was -51.2%.
With `Cc1ccc(-c2cn3c(nc4ccccc43)c(-c3ccccc3)n2)cc1` the growth inhibition [1] was -25.6%, the growth inhibition [2] was -26.9% and the growth inhibition [3] was -41.6%. It also gave a growth inhibition [4] of -53.4%, a growth inhibition [5] of -26.1% and a growth inhibition [6] of -45%.
`C/C(CC(O)(C(F)(F)Cl)C(F)(F)Cl)=N\Nc1ccccc1` showed a growth inhibition [1] of 28%, a growth inhibition [2] of 15.1% and a growth inhibition [3] of 6.55%. It also gave a growth inhibition [4] of 28.1%, a growth inhibition [5] of -0.9% and a growth inhibition [6] of 17.5%.
In the case of `N=C1C=Cc2ccccc2/C1=N/N=c1/ccccn1O`, the growth inhibition [1] is reported as 72.2% (active), the growth inhibition [2] is reported as 91.6% (active) and the growth inhibition [3] is reported as 73.5% (active). For the same molecule, the growth inhibition [4] was 51.7%, the growth inhibition [5] was 98.3% (active) and the growth inhibition [6] was 78.2% (active).
With `C[Si](C)(C)O[Si](C)(C)CCl` the growth inhibition [1] was -28.9%, the growth inhibition [2] was -12.4% and the growth inhibition [3] was -3.1%. For the same molecule, the growth inhibition [4] was -10.2%, the growth inhibition [5] was -6.2% and the growth inhibition [6] was -34.2%.
In the case of `Cc1cc(=O)n2nc(SCc3ccccc3)sc2n1`, the growth inhibition [1] is reported as 11.3%, the growth inhibition [2] is reported as 8.2% and the growth inhibition [3] is reported as 28.9%. It also gave a growth inhibition [4] of 1.9%, a growth inhibition [5] of 3.5% and a growth inhibition [6] of -8.95%.
Work on `CC1(C)OC2OC(CNC(=O)c3ccccc3)C(O)C2O1` (stereo unspecified) yielded a growth inhibition [1] of -9.05%, a growth inhibition [2] of -4.4% and a growth inhibition [3] of 3.05%. It also gave a growth inhibition [4] of -3.1%, a growth inhibition [5] of -10.3% and a growth inhibition [6] of -18.8%.
In the case of `O=c1[nH]c2cc([N+](=O)[O-])ccc2nc1/C=C(\O)c1cccc([N+](=O)[O-])c1`, the growth inhibition [1] is reported as 12.3%, the growth inhibition [2] is reported as -1.35% and the growth inhibition [3] is reported as 5.25%. For the same molecule, the growth inhibition [4] was -5.15%, the growth inhibition [5] was -3.1% and the growth inhibition [6] was 28.6%.
`COC(=O)C(=O)C(C#N)c1c(Cl)cccc1Cl` (stereo unspecified) showed a growth inhibition [1] of -5.6%, a growth inhibition [2] of 39.1% and a growth inhibition [3] of 0.05%. It also gave a growth inhibition [4] of 8.9%, a growth inhibition [5] of 1.65% and a growth inhibition [6] of 34.1%.
